# Experimental data reported in the supplement of paper PMC12350171.
# Structures can show the parent of a compound that is named as a salt.
# System: Haemophilus parainfluenzae
# Experiment: growth AUC normalised to DMSO control (fraction of control); higher = less growth inhibition, active = hit call of the paper
# Details: 20 µM;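 active = AUC significantly below DMSO controls by Student t-fit with adjusted P under 0.01; inactive = not significantly reduced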
# How it was run: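 After two anaerobic passages, pathogens were added at a starting OD578 of 0.01 to pre-reduced mGAM plates holding compound at 20 μM with 1% DMSO; hemin and NAD were supplemented for Haemophilus parainfluenzae. Sealed with breathable membranes, plates were read at OD578 hourly for 24 h, in three biological replicates. The trapezoidal rule, applied up to the exponential-to-stationary transition, gave the growth-curve AUC, which was normalised to DMSO controls on the same plate.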
row,SMILES,growth AUC normalised to DMSO control
1,Cc1cc(/C=C/c2ccc3cc(N(C)C)ccc3[n+]2C)c(C)n1-c1ccccc1 [Pyrvinium pamoate],1.06 (inactive)
2,CC(C)NCC(O)c1cc(O)cc(O)c1 (configuration not stated) [Metaproterenol sulfate],0.99 (inactive)
3,COC(=O)C1=C(C#N)NC(C)=C(C(=O)OC(C)C)C1c1cccc([N+](=O)[O-])c1 (configuration not stated) [Nilvadipine],0.985 (inactive)
4,O=C(O)CCc1nc(-c2ccccc2)c(-c2ccccc2)o1 [Oxaprozin],1.08 (inactive)
5,CC1Cc2ccccc2N1NC(=O)c1ccc(Cl)c(S(N)(=O)=O)c1 (configuration not stated) [Indapamide],1.03 (inactive)
6,CC(CCc1ccc(O)cc1)NCCc1ccc(O)c(O)c1 (configuration not stated) [Dobutamine hydrochloride],1.05 (inactive)
7,Cc1cc(-c2ccccc2)nnc1NCCN1CCOCC1 [Minaprine dihydrochloride],0.991 (inactive)
8,CN1CCC(=C2c3ccccc3CC(=O)c3sccc32)CC1 [Ketotifen fumarate],0.997 (inactive)
9,CC(C)(C)NC[C@@H](O)COc1cccc2c1CCCC2=O [(+) Levobunolol hydrochloride],0.973 (inactive)
10,CNCCC=C1c2ccccc2C=Cc2ccccc21 [Norcyclobenzaprine],0.91 (inactive)
11,COC(=O)[C@@H]1[C@H]2C[C@H]3c4[nH]c5ccccc5c4CCN3C[C@@H]2CC[C@@H]1O [Yohimbine hydrochloride],0.971 (inactive)
12,CC(=O)S[C@@H]1CC2=CC(=O)CC[C@]2(C)[C@H]2CC[C@@]3(C)[C@@H](CC[C@@]34CCC(=O)O4)[C@H]12 [Spironolactone],0.891 (inactive)
13,CC(=O)OC(C)C[N+](C)(C)C (configuration not stated) [Methacholine chloride],0.979 (inactive)
14,CC[C@H](c1ccc(O)cc1)[C@@H](CC)c1ccc(O)cc1 [Hexestrol],0.984 (inactive)
15,C=CC(N)CCC(=O)O (configuration not stated) [Vigabatrin hydrochloride],1.02 (inactive)
16,CC(=O)Oc1ccccc1C(=O)O [Acetylsalicylic acid],1.08 (inactive)

row,SMILES,growth AUC normalised to DMSO control
1,CC(=O)Nc1nnc(S(N)(=O)=O)s1 [Acetazolamide],0.959 (inactive)
2,CS(=O)(=O)Nc1ccc([N+](=O)[O-])cc1Oc1ccccc1 [Nimesulide],0.982 (inactive)
3,C[N+](C)(C)CCCCCC[N+](C)(C)C [Hexamethonium dibromide dihydrate],0.852 (inactive)
4,CCN(CC)C(=O)N1CCN(C)CC1 [Diethylcarbamazine citrate],0.978 (inactive)
5,NC[C@@H]1O[C@@H](O[C@H]2[C@H](O)[C@@H](O[C@H]3O[C@H](CO)[C@@H](O)[C@H](N)[C@H]3O)[C@H](N)C[C@@H]2N)[C@@H](O)[C@H](O)[C@H]1O [Kanamycin A sulfate],0.976 (inactive)
6,CC1(C)S[C@@H]2[C@H](NC(=O)Cc3ccccc3)C(=O)N2[C@H]1C(=O)O [Benzylpenicillin sodium],0.0512 (active)
7,CO/N=C(\C(=O)N[C@@H]1C(=O)N2C(C(=O)O)=C(C[N+]3(C)CCCC3)CS[C@H]12)c1csc(N)n1 [Cefepime hydrochloride],0.0407 (active)
8,O=C1NCCN1c1ncc([N+](=O)[O-])s1 [Niridazole],0.392 (active)
9,CC1=C(C(=O)O)N2C(=O)[C@@H](NC(=O)[C@H](N)c3ccc(O)cc3)[C@H]2SC1 [Cefadroxil],0.949 (inactive)
10,CC(C)(C)c1ccc(C(O)CCCN2CCC(C(O)(c3ccccc3)c3ccccc3)CC2)cc1 (configuration not stated) [Terfenadine],0.88 (inactive)
11,Clc1ccc(CSC(Cn2ccnc2)c2ccc(Cl)cc2Cl)cc1 (configuration not stated) [Sulconazole nitrate],1.08 (inactive)
12,COc1ccc2cc(CCC(C)=O)ccc2c1 [Nabumetone],0.997 (inactive)
13,CN(C)CC/C=C1/c2ccccc2COc2ccc(CC(=O)O)cc21 [Olopatadine hydrochloride],0.881 (inactive)
14,NCCCC(O)(P(=O)(O)O)P(=O)(O)O [Alendronate sodium],1.05 (inactive)
15,Cc1onc(-c2c(F)cccc2Cl)c1C(=O)N[C@@H]1C(=O)N2[C@@H]1SC(C)(C)[C@@H]2C(=O)O [Flucloxacillin sodium],0.944 (inactive)
16,NS(=O)(=O)c1cc2c(cc1C(F)(F)F)NCNS2(=O)=O [Hydroflumethiazide],0.991 (inactive)
